# Chronic BCR inh – blocks chronic active B-cell receptor signaling | ABC-DLBCL IkBa-CBG/CBR reporter, luminescence ratio, 4 h | hit rate 0.05% among 340,000 | Potency, µM (top dose mostly 46.1 µM), without a hit: at the top dose activity change, negative = inhibition, actives largely listed as inhibitors; active = well fitted inhibition curve with a large enough effect in the signal ratio, with a control signal flat, not every such curve was filed as active; inconclusive = small, poorly fitted or top-dose-only effect, or effect the other way, or a change in a side signal; the % refers to the signal ratio;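 note: potency is the fitted concentration of half-maximal effect; plate controls were basal doxycycline-induced cells for no effect and cells given 10 µM MG132 for full effect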
#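 Doxycycline induced both beetle luciferases in TMD8 lymphoma cells; IKK-driven degradation limits the IkappaBalpha-fused green signal, while red luminescence normalises for cell number and nonspecific effects. Compounds tested up to 46 uM, 4 hrs.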
# VP16 counter – Gal4-VP16 reporter inhibition counter-screen | Drosophila S2 Gal4-VP16 UAS-luciferase, luminescence, 20 h | Potency, µM (top dose mostly 53.6 µM), for inactives: top-dose activity, negative = inhibition, usual class: inhibitors | hit rate 3.5% among 310,000;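 note: Gal4-VP16 expression switched on by copper sulfate through the metallothionein promoter; potency is the fitted concentration of half-maximal effect; % is set by controls: 0 for no effect and ±100 for the full control effect; nearly all actives have a fitted effect of over 50% in size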
# Giardia kill – Giardia lamblia killing; activity change, % at 7.66 µM, hits read low; hit rate 0.15% among 340,000; Giardia lamblia trophozoite viability; in the data active = activity change below about -80%; inconclusive = between about -30% and that limit;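 note: parasites exposed to compound for two days anaerobically before the ATP read; % is set by controls: 0 for no effect and ±100 for the full control effect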
#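 Trophozoites 100 cells/well + cpd; 48 hrs, 37 deg C, anaerobic. ATPLite 1-Step added, 15-30 min RT, luminescence read (ATP-based viability).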
# RORg inh – ROR gamma (mouse) transcription inhibition; hit rate 5.4% among 310,000; Drosophila S2 Gal4-RORgamma UAS-luciferase reporter, 20 h; Potency, µM (top dose mostly 53.6 µM), for the others: at the top dose activity change, negative = inhibition, most hits filed as inhibitors; P51450; note: potency is the fitted concentration of half-maximal effect; % is set by controls: 0 for no effect and ±100 for the full control effect; nearly all actives have a fitted effect of over 60% in size
# Target sequence (P51450 whole entry, looked up, the tested form may be a part): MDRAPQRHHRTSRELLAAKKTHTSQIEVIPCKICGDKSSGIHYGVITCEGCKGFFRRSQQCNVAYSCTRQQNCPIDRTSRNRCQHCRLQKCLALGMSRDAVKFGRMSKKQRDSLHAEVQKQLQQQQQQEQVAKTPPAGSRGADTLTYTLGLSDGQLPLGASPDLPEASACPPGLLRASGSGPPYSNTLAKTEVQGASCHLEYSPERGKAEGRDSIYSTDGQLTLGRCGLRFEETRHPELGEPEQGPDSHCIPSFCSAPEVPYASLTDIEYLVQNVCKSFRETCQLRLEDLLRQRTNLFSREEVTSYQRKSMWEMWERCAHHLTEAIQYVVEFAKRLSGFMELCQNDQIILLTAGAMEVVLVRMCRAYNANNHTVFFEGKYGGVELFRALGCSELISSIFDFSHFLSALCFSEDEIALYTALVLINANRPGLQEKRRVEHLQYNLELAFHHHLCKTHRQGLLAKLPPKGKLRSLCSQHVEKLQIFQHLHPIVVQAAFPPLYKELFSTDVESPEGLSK
#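 Schneider cells (Drosophila), stable Gal4 DBD–ROR gamma + UAS-luc; 1 hr cmpd preincubation; Cu2+ induction 700 uM final; 20 hr ambient; luminescence.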
# MCF10A rereplic – induces DNA re-replication in MCF 10a normal breast cells | AID 624296 | Potency, µM (titrated, usually from 46.1 µM), for the others: at the highest dose activity, positive = re-replication, most hits filed as activators | hit rate 2.9% among 350,000 | MCF 10A DNA re-replication, Hoechst nuclear intensity, 48 h; note: potency is the fitted concentration of half-maximal effect; % of control where 0% means no effect; nearly all actives have a fitted effect of over 50% in size
# SW480 rerep – inducers of DNA re-replication in SW480 colon cancer cells | SW480 DNA re-replication, Hoechst DNA content imaging, 48 h | Potency, µM (doses to about 46.1 µM), inactives show at the highest dose re-replication activation, usual class: activators | hit rate 1.8% among 340,000 | AID 624297; note: potency is the fitted concentration of half-maximal effect; % of control where 0% means no effect; nearly all actives have a fitted effect of over 55% in size
#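 Readout is total intensity of Hoechst-stained nuclei, excited at 405 nm and collected at 500-530 nm. Compound treatment lasted 48 hr at 37 C in 5% CO2 before staining.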
# Numbers without * were called inactive; ? = inconclusive; · = no result shown; [ ] = remark or other dose. Hits are enriched below; roughly 8.3% of the tested compounds scored in any of these assays. Unless noted, calls come from the whole dose curve; as a rule, active = well fitted curve in the direction sought with a large enough effect; inconclusive = small, poorly fitted or top-dose-only effect, or another doubt; inactive = no such curve, though single readings can be large; an effect the other way counts as inactive or inconclusive.
SMILES,Chronic BCR inh,VP16 counter,Giardia kill,RORg inh,MCF10A rereplic,SW480 rerep
O=C1CC2CCCN2C=C1I (stereo not drawn),2.9%,·,-28.1,·,-5.9%,-55.2%[9.22 µM]
COc1ccccc1N1CCN(C(=O)c2ccc3c(=O)n(Cc4ccco4)c(=S)[nH]c3c2)CC1,?,?,-1.3,6.31µM*,?,0.6%
Cc1n[nH]c(C)c1CCN(C)C(=O)C1CCC(=O)N(CC2CCCCC2)C1 (stereo not drawn),8.1%,-5.4%,0.3,13.8%,1.8%,-3.6%
Cc1ccccc1OCC(=O)OCC(=O)Nc1cc(S(C)(=O)=O)ccc1Cl,-6.6%,·,3.7,·,2.1%,-5.8%
COC(=O)c1ccc(NC(=O)CSCc2ccccc2C)cc1,-0.7%,8.0%,-1.7,?,?,-5.9%
COc1ccc(NS(=O)(=O)c2cccc(C(=O)NNC(=O)c3cccc(NC(C)=O)c3)c2)cc1,-7.6%,·,6.8,·,0.3%,0.0%
O=C(CCN1CCOCC1)c1ccccc1,-11.3%,-4.2%,6.1,?,2.59µM*,199.0%
CC1CCN(c2nc(Cl)nc(Nc3ccc([N+](=O)[O-])cc3)n2)CC1,-1.0%,2.0%,-19.7,?,5.17µM*,-3.2%
O=C(NNC1=NCCC1)c1cccc(S(=O)(=O)N2CCCC2)c1,1.1%,?,-5.7,8.91µM*,-1.4%,-3.9%
S=C(NCCc1ccccn1)Nc1ccccc1,?,?,-10.3,20µM*,1.8%[9.22 µM],0.2%
CC(=O)NN1C(=O)c2ccccc2NC1c1ccccc1O (stereo not drawn),2.2%,?,24.0,11.2µM*,4.6%,0.8%
O=C(/C=C/c1ccccc1)Nc1ccc(Br)cn1,?,-2.7%,-17.0,14.0%,2.06µM*,5.8µM*
CC(=O)C1=C(C)OC(N)=C(C#N)C1c1ccncc1 (stereo not drawn),5.1%,17.8µM*,-21.0,?,5.5%,5.4%
Cn1cc(C(=O)c2ccc(Cl)cc2Cl)cc1C(=O)N/N=C(\N)COc1ccc(F)cc1,28.4%,2.51µM*,0.0,2.24µM*,16.6%,?
Nc1nc(-c2ccc(C(=O)O)cc2)cs1,-1.2%,7.5%,2.5,2.7%,-2.5%,0.2%
Cc1ccc(C)c(NC(=S)N2CCC(NC(=O)C3CCCCC3)CC2)c1,-6.7%,-9.2%,6.9,12.0%,-0.5%,-2.4%
Cc1c(NC(=O)COC(=O)c2cc(-c3ccc(-c4ccccc4)cc3)nc3ccccc23)c(=O)n(-c2ccccc2)n1C,?,-26.1%,?,-10.5%,20.6µM*,·
CCOC(=O)C(NC(=O)c1ccccc1Cl)(Nc1ccc(C(F)(F)F)cc1)C(F)(F)F (stereo not drawn),-10.9%,-19.0%,1.3,-3.0%,-3.6%,-5.1%
COc1ccc(C2C(C(C)=O)=C(O)C(=O)N2c2nccs2)c(OC)c1 (stereo not drawn),?,-4.4%[10 µM],-23.3,-8.8%,3.1%,20.6µM*
CC(=O)Nc1ccc(S(=O)(=O)Nc2c(NC3CCCCC3)c3ccccc3oc2=O)cc1,?,-22.6%,-4.2,-21.7%,0.2%,-9.8%
Cc1ccc(NC(=O)Nc2nnc(SCC(=O)N3CCCCC3)s2)cc1,26.0%,·,·,·,·,·
CCOc1ncccc1C(=O)OCc1ccc(Cl)cc1,?,2.8%,-5.1,-8.8%,-2.6%,-1.0%
CC1=CC(C)(C)n2c(O)c(N=NC(N)=S)c3c(C)c(C)cc1c32,?,6.2%,-6.1,6.4%,-24.6%,4.7%
Cn1c(-c2csc(-c3cccc(C(F)(F)F)c3)n2)n[nH]c1=S,0.2%,0.4%,0.2,4.47µM*,2.2%,-2.0%
Cc1cc(C)c(Cn2cnc3ccccc32)c(C)c1,0.6%,-56.4%,21.2,5.62µM*,-1.9%,?
Cc1c(NC(=O)c2ccc3c4c(cccc24)CC3)c(=O)n(-c2ccccc2)n1C,-0.3%,-1.4%,0.3,33.2%,-3.0%,0.1%
COc1ccc2cc(S(=O)(=O)c3ccccc3)c(=O)oc2c1,0.0%,0.1%,15.3,16.3%,?,?
CC(C)(C)OC(=O)N1CCC(c2c(C(=O)NC3CC3)cnn2-c2ccccc2)CC1,-4.3%,-8.5%,9.5,-13.7%,0.0%,-13.3%
O=C(CCCCCNc1nc(=S)[nH]c2ccccc12)N1CCN(c2ccccn2)CC1,0.9%,?,·,10µM*,·,·
